Dicer inh: inhibitors of Dicer pre-microRNA processing, primary screen, biochemical, cat-ELCCA, chemiluminescence; actives 6% (n = 47,000); z-score at 25 µM; AID 1347074, 2019; cat-ELCCA pre-miR-21 Dicer processing; active compounds read high; Endoribonuclease Dicer (Homo sapiens), Q9UPY3; in the data active = z-score above about 3, passing the limit was not always enough;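 note: plate controls were vehicle for no effect and no enzyme for full effect; higher signal means more uncleaved substrate so more Dicer inhibition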
* = called active by the depositor. The sample as a whole holds a higher share of hits than the screen did.

`CCOC(=O)c1c(NS(=O)(=O)c2ccc(OC)c(Br)c2)sc2c1CCCC2` gave Dicer inh -2.06.
`COc1ccc(C(=O)CSc2nc(O)cc(=O)[nH]2)cc1` gave Dicer inh -2.58.
CSc1nsc(SC)c1C(=O)NC(C)C was read as Dicer inh 0.86.
`O=C(CN1C2=NCCN2c2ccccc21)c1ccc(F)cc1` gave Dicer inh -0.27.
`COc1ccc2c(c1C)OC(C)(C)CC2=O` gave Dicer inh 1.09.
Screening COc1ccccc1Nc1cc(=O)[nH]c(=O)[nH]1 returned Dicer inh 3.58*.
Screening O=C1c2c(O)ccc(O)c2C(=O)c2c(NCCNCCO)ccc(NCCNCCO)c21 returned Dicer inh 20.8*.
`C[C@@H]1Sc2ccc(C(F)(F)F)cc2NC1=O` gave Dicer inh 2.46.
Screening CSCCC(NC(=O)c1ccc(C(F)(F)F)cc1)C(=O)NN (configuration not stated) returned Dicer inh -0.55.
`CC1(C)CCc2cc(S(=O)(=O)NCCN3CCCC3)ccc2O1` gave Dicer inh -1.1.
`COC(=O)c1ccc(S(=O)(=O)Oc2ccccc2N2CCOCC2)o1` gave Dicer inh 1.04.
CCN(C(=O)c1ccccc1)c1cccc2ccccc12 was read as Dicer inh -1.19.
Cc1cc(C)c2c(N)c(C(N)=O)sc2n1 was read as Dicer inh 0.03.
`Cn1c(=O)n(CCCOc2ccc(Cl)cc2)c2ccccc21` gave Dicer inh -0.48.
Screening CS(=O)(=NS(=O)(=O)c1ccc(-c2ccccn2)s1)c1ccccc1 (configuration not stated) returned Dicer inh 1.96.
`COc1c(-c2ccccc2)oc2ccccc2c1=O` gave Dicer inh 0.68.
Screening Cc1cc(C)n2c(Br)c(CSc3nnnn3-c3ccccc3)nc2n1 returned Dicer inh 4.24*.
For CC1=C(C(=O)OC2CCCC2)C(c2coc3ccc(Cl)cc3c2=O)C2=C(CCCC2=O)N1 (configuration not stated) the results were Dicer inh 0.44.
N/C(=N\OC(=O)c1ccc(Cl)cc1)c1ccc(Oc2ccc(Cl)cc2)nc1 was read as Dicer inh -0.92.
Cc1nnc2c(N3CCOCC3)nc3ccccc3n12 was read as Dicer inh -0.14.
Screening O=C1c2ccccc2C(=O)C1c1ccc2ccccc2n1 returned Dicer inh 0.48.
COc1cc(/C=N/NC(=S)Nc2ccccc2OC)ccc1O was read as Dicer inh 5.12*.
`CCOC(=O)c1c(CN2CCOCC2)oc2ccc(OC)cc12` gave Dicer inh 3.52*.
CCOc1ccc(C(Nc2ccccn2)c2ccc3ccc(C)nc3c2O)cc1C (configuration not stated) was read as Dicer inh 3.48*.
Screening N#Cc1c(-c2cccnc2)c2c([nH]c1=O)-c1ccccc1SC2 returned Dicer inh 0.62.
For Cc1ccccc1OCC(O)Cn1c(C)[n+](C)c2ccccc21 (configuration not stated) the results were Dicer inh -0.51.
For CCOc1ccc2nc(S/C=C/C(=O)c3ccccc3)sc2c1 the results were Dicer inh 0.03.
`O=C(NCC1CCCO1)c1cc2n(n1)C(C(F)(F)F)CC(c1ccc(Br)cc1)N2` (configuration not stated) gave Dicer inh 3.71*.
For O=C(c1nn2c(C(F)(F)F)cc(-c3ccccc3)nc2c1Cl)N1CCOCC1 the results were Dicer inh -0.1.
For Cn1ccnc1S/C=C/C(=O)c1ccc(Cl)cc1 the results were Dicer inh -0.17.
Screening O=C1c2oc3ccccc3c(=O)c2C(c2ccc(OCc3ccccc3)cc2)N1c1nccs1 (configuration not stated) returned Dicer inh 0.36.
For O=C(COC(=O)c1cc2ccccc2cc1OC(=O)c1ccc(Cl)cc1)c1ccc(Cl)cc1 the results were Dicer inh 1.01.
Screening CN(Cc1ccccc1)C(=O)c1cc2n(n1)C(C(F)(F)F)CC(c1ccccc1)N2 (configuration not stated) returned Dicer inh 3.02*.
`CCOC(=O)N1CC(C)N(C(=O)OCC)CC1C` (configuration not stated) gave Dicer inh -0.08.
`Clc1ccc2c(c1)N=C(N1CCNCC1)c1ccccc1N2` gave Dicer inh 4.03*.
`N#C/C(=C\NN1CCCCC1)S(=O)(=O)c1ccc(Cl)cc1` gave Dicer inh 0.05.
For c1ccc(CSc2nnnn2-c2ccccc2)cc1 the results were Dicer inh -1.29.
Cc1cc(C)nc(NCc2cccnc2)n1 was read as Dicer inh -0.09.
`Nc1c(S(=O)(=O)c2ccc(Cl)cc2)cnc2cc(-c3cccs3)nn12` gave Dicer inh -1.4.
CCCN(CCC)S(=O)(=O)c1ccc(C(=O)Nc2c(Cl)c(Cl)cc(Cl)c2Cl)cc1 was read as Dicer inh -4.97.
